Source: PubChem BioAssay (NCI)
The panel holds about 83,000 compounds, 20% with a hit somewhere; the sample as a whole holds those more often.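 Growth was measured after 48 h exposure to one concentration of compound in 96-well plates. Values under 10 count as active.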 Calls of active or inactive are those of the source.

Legend:
Assay in all cases: NCI-60 one-dose screen, 48 h (100 = growth as untreated, 0 = no growth, -100 = all killed)
Settings in all cases: 10 µM unless noted
T-47D breast = system: T-47D breast
BT-549 breast = system: BT-549 breast
MDA-MB-435 melanoma = system: MDA-MB-435 melanoma
SW-620 colon = system: SW-620 colon
MCF7 breast = system: MCF7 breast
HCT-116 colon = system: HCT-116 colon
HCC-2998 colon = system: HCC-2998 colon
KM12 colon = system: KM12 colon

Measured: growth

FC(F)(F)c1ccccc1-c1cn2c(ccc3ccccc32)n1
inactive: T-47D breast 104% | BT-549 breast 80.8% | SW-620 colon 44.2% | MCF7 breast 77.4% | HCT-116 colon 74.9% | HCC-2998 colon 99.2% | KM12 colon 87%
active: MDA-MB-435 melanoma -25.3%

C=C(C)[C@@H]1C[C@@H]2Cc3cc(F)ccc3N1O2
inactive: T-47D breast 107% | BT-549 breast 106% | MDA-MB-435 melanoma 104% | SW-620 colon 98.6% | MCF7 breast 95.6% | HCT-116 colon 98.2% | HCC-2998 colon 93.9% | KM12 colon 103%

Cc1ccc(S(=O)(=O)n2cc(C(=O)C(=O)Nc3ccncc3)c3ccccc32)cc1
active: MDA-MB-435 melanoma 1.27%
inactive: T-47D breast 48.4% | BT-549 breast 37.5% | SW-620 colon 11.2% | MCF7 breast 19.5% | HCT-116 colon 17.5% | HCC-2998 colon 52.8% | KM12 colon 29.1%

O=c1[nH]c(NCc2ccccc2)nc2nc(Nc3ccc(NC(=S)Nc4ccccc4)cc3)nc(-c3ccc(O)cc3O)c12
inactive: T-47D breast 84% | BT-549 breast 155% | MDA-MB-435 melanoma 105% | SW-620 colon 95.6% | MCF7 breast 96.7% | HCT-116 colon 99.2% | HCC-2998 colon 113% | KM12 colon 96.3%

COC(=O)C1CCCN1C(=O)[C@@H]1CCCN1C(=O)[C@H](Cc1c[nH]c2ccccc12)NC(=S)Nc1cc(C(F)(F)F)cc(C(F)(F)F)c1 (stereo partly drawn)
inactive: T-47D breast 49.8% | BT-549 breast 70.3% | MDA-MB-435 melanoma 45% | SW-620 colon 69.9% | MCF7 breast 38.8% | HCT-116 colon 37.3% | HCC-2998 colon 15% | KM12 colon 25.2%

CCN(CC)c1ccc(C(=N)c2ccc(N(CC)CC)cc2)cc1
active: T-47D breast -27.9% | BT-549 breast 8.11% | MDA-MB-435 melanoma -35.2% | SW-620 colon -21% | MCF7 breast -18.9% | HCT-116 colon -60.1% | HCC-2998 colon -74.5% | KM12 colon -38.2%

COc1cccc(-c2nc3sccn3c2-c2ccnc(NCCCNS(=O)(=O)c3ccc(C(F)(F)F)cc3)c2)c1
inactive: T-47D breast 23.7% | BT-549 breast 54.6% | MDA-MB-435 melanoma 36.8% | SW-620 colon 68.5% | MCF7 breast 31.1% | HCT-116 colon 41.9% | HCC-2998 colon 72.2% | KM12 colon 57.2%

Nc1ccc(C(=O)CSc2nc3ccccc3[nH]2)cc1
inactive: T-47D breast 109% | BT-549 breast 94.5% | MDA-MB-435 melanoma 96.1% | SW-620 colon 101% | MCF7 breast 92.9% | HCT-116 colon 97.3% | HCC-2998 colon 100% | KM12 colon 103%

O=C1/C(=C/c2ccccc2)CN(C(=O)CCN2CCC(=NO)CC2)C/C1=C\c1ccccc1
active: T-47D breast -2.11% | BT-549 breast 2.46% | MDA-MB-435 melanoma -58.1% | SW-620 colon -52% | MCF7 breast -21.5% | HCT-116 colon -68.7% | HCC-2998 colon -65.5% | KM12 colon -63.1%

Cn1cc(-c2cnc3ccc(NC(=O)Nc4ccc(F)c(Br)c4)cc3n2)cn1
active: T-47D breast -38.1% | MCF7 breast 3.7%
inactive: BT-549 breast 20.5% | MDA-MB-435 melanoma 21.5% | SW-620 colon 39.8% | HCT-116 colon 22% | HCC-2998 colon 49.2% | KM12 colon 12.7%

CCCCCCCCCCCCNC(=O)[C@H]1CSC(c2ccsc2)N1 (stereo partly drawn)
active: T-47D breast -41.2% | BT-549 breast -67.6% | MDA-MB-435 melanoma -98.1% | SW-620 colon -75.9% | MCF7 breast -67.5% | HCT-116 colon -48.3% | KM12 colon -92.7%
inactive: HCC-2998 colon 11%

COc1cc(-c2ncn(/C=C\C(=O)OC(C)C)n2)cc(C(F)(F)F)c1
active: BT-549 breast -62.6% | MDA-MB-435 melanoma -34.7% | SW-620 colon 0.254% | MCF7 breast -24.5% | HCT-116 colon 2.85% | HCC-2998 colon -39.8% | KM12 colon 0.0792%
inactive: T-47D breast 16.3%

Cc1ccc2ccccc2c1C[n+]1ccccc1
inactive: T-47D breast 109% | BT-549 breast 79.8% | MDA-MB-435 melanoma 102% | SW-620 colon 99.7% | MCF7 breast 93.9% | HCT-116 colon 101% | HCC-2998 colon 95.2% | KM12 colon 87.8%

N=C(N)c1ccc(-c2cc(Cl)cc(Cl)c2)cn1
inactive: T-47D breast 83.7% | BT-549 breast 94.5% | MDA-MB-435 melanoma 56.7% | SW-620 colon 82.6% | MCF7 breast 75.9% | HCT-116 colon 92% | HCC-2998 colon 67.5% | KM12 colon 89.8%

COc1cc(-c2nn(C(=O)NS(=O)(=O)c3ccccc3)cc2-c2ccncc2)ccc1Cl
inactive: T-47D breast 62.6% | BT-549 breast 53.9% | MDA-MB-435 melanoma 85.5% | SW-620 colon 112% | MCF7 breast 94.6% | HCT-116 colon 84.6% | HCC-2998 colon 109% | KM12 colon 94.5%

CCCCCCCCCCCCCCCCCCNC(=O)[C@H]1CSC(c2ccc(OC)cc2O)N1 (stereo partly drawn)
inactive: T-47D breast 60% | BT-549 breast 27.4% | MDA-MB-435 melanoma 25.4% | SW-620 colon 67.3% | MCF7 breast 23.7% | HCT-116 colon 39.3% | HCC-2998 colon 76.7% | KM12 colon 27%

O=C(NNC(=S)Nc1ccccc1)c1cc2ccc1CCc1ccc(cc1)CC2
inactive: T-47D breast 53.6% | BT-549 breast 80.4% | MDA-MB-435 melanoma 70.3% | SW-620 colon 63.6% | MCF7 breast 61.7% | HCT-116 colon 44.5% | HCC-2998 colon 70.2% | KM12 colon 77.1%

Oc1ccc(Cl)cc1-c1cc(-c2ccc(F)cc2)n[nH]1
inactive: T-47D breast 24.3% | BT-549 breast 84.7% | MDA-MB-435 melanoma 83% | SW-620 colon 75.5% | MCF7 breast 15.8% | HCT-116 colon 51.5% | HCC-2998 colon 37.8% | KM12 colon 37%

COc1cc(-c2nn(-c3cccc(NC(=O)Nc4cc(C(F)(F)F)cc(C(F)(F)F)c4)c3)cc2-c2ccncc2)ccc1Cl
active: T-47D breast 4.45% | BT-549 breast -8.96% | MDA-MB-435 melanoma -58.3% | SW-620 colon -2.89% | MCF7 breast 1.74% | HCT-116 colon -43.6% | HCC-2998 colon -10.8% | KM12 colon -14.8%

Cc1cc(N/N=C/c2nc(-c3ccccc3)oc2C)c2cc(Br)ccc2n1
inactive: T-47D breast 75.6% | BT-549 breast 93.4% | MDA-MB-435 melanoma 43.4% | SW-620 colon 28.4% | MCF7 breast 46.2% | HCT-116 colon 42% | HCC-2998 colon 100% | KM12 colon 82%

C=C1C(=O)O[C@H]2[C@H]1CC/C(Cn1cc(-c3cccc(Cl)c3)nn1)=C\CC[C@@]1(C)O[C@@H]21
inactive: KM12 colon 12.9%
active: T-47D breast -43.7% | BT-549 breast -49.5% | MDA-MB-435 melanoma -78.6% | SW-620 colon -77.8% | MCF7 breast -46.8% | HCT-116 colon -84.8% | HCC-2998 colon -85.5%

C=C1C(=O)O[C@@H]2[C@@H]3O[C@@](C)(CC/C=C(\C)CCC[C@@H]2C)[C@H](O)C[C@@H]13
inactive: T-47D breast 50.9% | BT-549 breast 19.1% | MDA-MB-435 melanoma 19.2% | SW-620 colon 33.5% | MCF7 breast 36.3% | HCC-2998 colon 97.5% | KM12 colon 75.8%
active: HCT-116 colon -4.01%

CCO/C=N/C1=C(C#N)C(c2ccc(Cl)cc2)c2c(c3ccccc3n(C)c2=O)O1 (stereo not drawn)
active: MDA-MB-435 melanoma 1.36%
inactive: T-47D breast 65.1% | BT-549 breast 81.4% | SW-620 colon 52.1% | MCF7 breast 41.7% | HCT-116 colon 66.5% | HCC-2998 colon 84.5% | KM12 colon 69.1%

COc1ccc(/C=C2\Oc3cc(OCCCN4CCCC4)ccc3C2=O)cc1
inactive: T-47D breast 94% | BT-549 breast 95.5% | MDA-MB-435 melanoma 97.6% | SW-620 colon 77.1% | MCF7 breast 69.8% | HCT-116 colon 55.7% | HCC-2998 colon 91.3% | KM12 colon 82.7%

CCc1ccc(-c2ccc(=O)n(-c3ccc(S(N)(=O)=O)cc3)n2)cc1
active: BT-549 breast 7.69% | MDA-MB-435 melanoma -17.8% | SW-620 colon 7.19%
inactive: T-47D breast 33.4% | MCF7 breast 30.2% | HCT-116 colon 16.8% | HCC-2998 colon 53.9% | KM12 colon 13.6%

CCOC(=O)C1C(=O)C=C(c2ccc(OC)cc2)CC1c1sc(N(C)Cc2ccccc2)nc1Cl (stereo not drawn)
inactive: T-47D breast 64.2% | BT-549 breast 94.4% | MDA-MB-435 melanoma 85.1% | SW-620 colon 82.9% | MCF7 breast 83.5% | HCT-116 colon 71.9% | HCC-2998 colon 98.9% | KM12 colon 81.4%

COc1cc2c(cc1OCCCCCn1c3ccccc3c3ccccc31)N=C[C@@H]1CCCN1C2=O
active: T-47D breast -34.1% | BT-549 breast -61.6% | MDA-MB-435 melanoma -99.2% | SW-620 colon -79.1% | MCF7 breast -30.9% | HCT-116 colon -75.8% | HCC-2998 colon -94.8% | KM12 colon -11.4%

CC(C)C(C(=O)NCCN1CCOCC1)N1C(=O)/C(=C/c2ccc(Br)cc2)SC1=S (stereo not drawn)
inactive: T-47D breast 94.1% | BT-549 breast 99% | MDA-MB-435 melanoma 101% | SW-620 colon 102% | MCF7 breast 95.3% | HCT-116 colon 94.8% | HCC-2998 colon 107% | KM12 colon 99.7%

O=C1Nc2ccc(Cl)cc2C12Nc1cc(Cl)ccc1S2 (stereo not drawn)
inactive: T-47D breast 33.8% | BT-549 breast 80% | MDA-MB-435 melanoma 91.4% | SW-620 colon 98.9% | MCF7 breast 43.4% | HCT-116 colon 61.2% | HCC-2998 colon 78.9% | KM12 colon 70.7%

COc1ccc(Nc2nn3c(C)cc(C)nc3c2C(=O)Nc2ccc(C)cc2)c(OC)c1
inactive: T-47D breast 87.7% | BT-549 breast 96.2% | MDA-MB-435 melanoma 105% | SW-620 colon 105% | MCF7 breast 101% | HCT-116 colon 99% | HCC-2998 colon 94.2% | KM12 colon 100%

COc1cc(C2NN=C3c4ccccc4CCC32)cc(OC)c1OC (stereo not drawn)
inactive: T-47D breast 39.3% | BT-549 breast 103% | MDA-MB-435 melanoma 96.9% | SW-620 colon 93.9% | MCF7 breast 42.7% | HCT-116 colon 74.8% | HCC-2998 colon 110% | KM12 colon 80.4%
